Results from PubChem BioAssay AID1159580 (chemical genetic matrix, 2015).
About 2,000 (36%) of roughly 5,500 compounds were called active. Inconclusive results (about 18%) are left out. No stated cut-off is given here; in the data, active means normalized growth mostly below about 0.91 (no sharp cut-off); inconclusive means no clear call, values can overlap the other calls; inactive means mostly above about 0.92. Some of the results follow.

Experiment: chemical genetic growth profiling, strain panel (AID 1159580);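 further: tested at 20 µM; growth read once vehicle control cultures reached saturation at 30 °C; 1 = growth at the plate median or of vehicle wells; lower values mean less growth of the strain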
Conditions: growth OD

Measured: normalized growth

C[C@@H]1C(=O)OC2[C@H](O)C34[C@@H]5OC(=O)[C@@]3(O[C@@H]3OC(=O)[C@H](O)[C@@]34[C@H](C(C)(C)C)[C@H]5O)[C@]21O (some centres undefined)
inactive: S. cerevisiae deletion strains, locus YJR066W, strain TOR1, hits give low values 0.958 | S. cerevisiae deletion strains, locus YKL009W, strain mrt4, hits give low values 1.02 | S. cerevisiae deletion strains, locus YKL068W, hits give low values 1 | S. cerevisiae deletion strains, locus YKL085W, strain MDH1 (second series), hits give low values 1.01 | S. cerevisiae deletion strains, locus YKL085W, strain MDH1, hits give low values 1.01 | S. cerevisiae deletion strains, locus YKL160W, strain elf1, hits give low values 0.981 | S. cerevisiae deletion strains, locus YKL190W, strain CNB1, hits give low values 0.993 | S. cerevisiae deletion strains, locus YKR001C, strain vps1, hits give low values 1.02 | S. cerevisiae deletion strains, locus YKR026C, strain gcn3, hits give low values 0.977 | S. cerevisiae deletion strains, locus YKR091W, strain srl3, hits give low values 0.955 | S. cerevisiae deletion strains, locus YLL001W, strain dnm1, hits give low values 0.987 | S. cerevisiae deletion strains, locus YLL026W, hits give low values 0.984 | S. cerevisiae deletion strains, locus YLL041C, strain sdh2, hits give low values 0.971 | S. cerevisiae deletion strains, locus YLR027C, strain aat2, hits give low values 0.973 | S. cerevisiae deletion strains, locus YLR039C, strain RIC1, hits give low values 1 | S. cerevisiae deletion strains, locus YLR058C, strain SHM2, hits give low values 1 | S. cerevisiae deletion strains, locus YLR102C, strain apc9, hits give low values 1.01 | S. cerevisiae deletion strains, locus YLR113W, strain HOG1, hits give low values 0.997 | S. cerevisiae deletion strains, locus YLR221C, strain rsa3, hits give low values 0.978 | S. cerevisiae deletion strains, locus YLR258W, strain gsy2, hits give low values 0.978 | S. cerevisiae deletion strains, locus YLR262C, strain YPT6 (second series), hits give low values 0.964 | S. cerevisiae deletion strains, locus YLR262C, strain YPT6, hits give low values 1.01 | S. cerevisiae deletion strains, locus YLR268W, strain sec22, hits give low values 1.02 | S. cerevisiae deletion strains, locus YLR320W, strain mms22, hits give low values 0.98 | S. cerevisiae deletion strains, locus YLR330W, strain CHS5, hits give low values 1.01 | S. cerevisiae deletion strains, locus YLR342W, strain FKS1 (second series), hits give low values 1.01 | S. cerevisiae deletion strains, locus YLR342W, strain FKS1, hits give low values 0.982 | S. cerevisiae deletion strains, locus YLR357W, strain rsc2, hits give low values 0.932 | S. cerevisiae deletion strains, locus YLR370C, strain arc18, hits give low values 0.97 | S. cerevisiae deletion strains, locus YLR371W, strain rom2, hits give low values 1.02 | S. cerevisiae deletion strains, locus YLR384C, strain iki3, hits give low values 0.981 | S. cerevisiae deletion strains, locus YLR418C, strain cdc73, hits give low values 1.02 | S. cerevisiae deletion strains, locus YML016C, strain PPZ1, hits give low values 1.01 | S. cerevisiae deletion strains, locus YML032C, strain rad52, hits give low values 1 | S. cerevisiae deletion strains, locus YML120C, strain ndi1, hits give low values 0.975 | S. cerevisiae deletion strains, locus YML124C, strain tub3, hits give low values 1.02 | S. cerevisiae deletion strains, locus YMR058W, strain fet3, hits give low values 0.966 | S. cerevisiae deletion strains, locus YMR078C, strain ctf18, hits give low values 1.02 | S. cerevisiae deletion strains, locus YMR125W, strain sto1, hits give low values 0.941 | S. cerevisiae deletion strains, locus YMR129W, hits give low values 0.959 | S. cerevisiae deletion strains, locus YMR205C, strain PFK2, hits give low values 0.984 | S. cerevisiae deletion strains, locus YMR223W, strain ubp8, hits give low values 1.03 | S. cerevisiae deletion strains, locus YMR231W, strain pep5, hits give low values 0.984 | S. cerevisiae deletion strains, locus YMR263W, strain SAP30, hits give low values 1 | S. cerevisiae deletion strains, locus YMR307W, strain GAS1, hits give low values 0.979 | S. cerevisiae deletion strains, locus YNL067W, strain RPL9B, hits give low values 0.995 | S. cerevisiae deletion strains, locus YNL071W, strain lat1, hits give low values 0.974 | S. cerevisiae deletion strains, locus YNL183C, strain NPR1, hits give low values 0.973 | S. cerevisiae deletion strains, locus YNL209W, strain ssb2, hits give low values 0.971 | S. cerevisiae deletion strains, locus YNL233W, strain BNI4, hits give low values 1 | S. cerevisiae deletion strains, locus YNL248C, strain rpa49, hits give low values 0.961 | S. cerevisiae deletion strains, locus YNL250W, strain rad50, hits give low values 1.02 | S. cerevisiae deletion strains, locus YNL271C, strain bni1, hits give low values 1.01 | S. cerevisiae deletion strains, locus YNL298W, strain CLA4, hits give low values 1.02 | S. cerevisiae deletion strains, locus YNL307C, strain MCK1, hits give low values 1.03 | S. cerevisiae deletion strains, locus YNL322C, strain KRE1 (second series), hits give low values 0.963 | S. cerevisiae deletion strains, locus YNL322C, strain KRE1, hits give low values 1 | S. cerevisiae deletion strains, locus YNR049C, strain mso1, hits give low values 0.95 | S. cerevisiae deletion strains, locus YNR052C, strain pop2, hits give low values 1.01 | S. cerevisiae deletion strains, locus YOL012C, strain htz1 1.18 | S. cerevisiae deletion strains, locus YOL147C, strain pex11, hits give low values 1.02 | S. cerevisiae deletion strains, locus YOR001W, strain rrp6, hits give low values 0.972 | S. cerevisiae deletion strains, locus YOR061W, strain CKA2, hits give low values 1 | S. cerevisiae deletion strains, locus YOR069W, strain VPS5, hits give low values 0.997 | S. cerevisiae deletion strains, locus YOR070C, strain gyp1, hits give low values 0.988 | S. cerevisiae deletion strains, locus YOR080W, strain dia2, hits give low values 0.951 | S. cerevisiae deletion strains, locus YOR083W, strain WHI5, hits give low values 0.988 | S. cerevisiae deletion strains, locus YOR106W, strain vam3, hits give low values 0.978 | S. cerevisiae deletion strains, locus YOR136W, strain idh2, hits give low values 1.01 | S. cerevisiae deletion strains, locus YOR144C, strain elg1, hits give low values 1.01 | S. cerevisiae deletion strains, locus YOR184W, strain ser1, hits give low values 1.03 | S. cerevisiae deletion strains, locus YOR231W, strain MKK1, hits give low values 1.02 | S. cerevisiae deletion strains, locus YOR265W, strain rbl2, hits give low values 0.977 | S. cerevisiae deletion strains, locus YOR270C, strain vph1, hits give low values 0.935 | S. cerevisiae deletion strains, locus YOR290C, strain snf2, hits give low values 0.953 | S. cerevisiae deletion strains, locus YOR316C, strain cot1, hits give low values 1.02 | S. cerevisiae deletion strains, locus YPL051W, strain arl3, hits give low values 0.985 | S. cerevisiae deletion strains, locus YPL055C, strain LGE1, hits give low values 0.998 | S. cerevisiae deletion strains, locus YPL078C, strain atp4, hits give low values 0.984 | S. cerevisiae deletion strains, locus YPL106C, strain sse1, hits give low values 0.944 | S. cerevisiae deletion strains, locus YPL240C, strain hsp82, hits give low values 0.979 | S. cerevisiae deletion strains, locus YPL241C, strain CIN2, hits give low values 0.99 | S. cerevisiae deletion strains, locus YPL256C, strain CLN2, hits give low values 1.06 | S. cerevisiae deletion strains, locus YPR119W, strain clb2, hits give low values 1.01 | S. cerevisiae deletion strains, locus YPR141C, strain kar3, hits give low values 1.01 | S. cerevisiae deletion strains, locus YPR163C, strain tif3, hits give low values 1.02 | S. cerevisiae deletion strains, locus YPR167C, strain met16, hits give low values 1.02 | S. cerevisiae deletion strains, strain wtn01, hits give low values 1.04 | S. cerevisiae strains, strain wild type, hits give low values 0.983
